# High-throughput results from PubChem BioAssay.
# TTR transcr act: activators of transthyretin transcription; SH-SY5Y TTR promoter Gaussia luciferase, luminescence; 100% = recombinant luciferase protein wells; activation, % at 16.7 µM; 92,000 compounds, 1.3% hits;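 active = activation above the mean of all tested compounds plus 3 SD, cut at about 9.5% in these data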;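 also: cells exposed to compounds for one day before reading; 0% = median of all test compound wells on the plate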
# TTR inh HuH7: decreases TTR transcription in HuH7 cells in activator counter-screen. 1,100 compounds, 4% hits. shares compounds with TTR transcr act. HuH7 TTR promoter-Gaussia luciferase reporter, luminescence. inhibition, % at 16.7 µM;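 active = average inhibition above the solvent-only control wells' mean plus 3 SD, cut at about 15% in these data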;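 also: 0% = cells with DMSO only and 100% = cells with inhibitor control FD; inhibitors lower well luminescence so higher value means more inhibition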
# TTR up confirm: human TTR transcription activation, confirmation; SHSY5Y TTR promoter Gaussia luciferase, luminescence; 100% = purified Lucia enzyme wells, no cells; shares compounds with TTR transcr act; 1,100 tested, under 10 active; activation, % at 16.7 µM; AID 1117280;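 active = mean activation above a set limit taken from the earlier primary screen, cut at about 11% in these data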;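 also: 0% = DMSO-treated cells and 100% = recombinant Lucia luciferase without cells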
# An asterisk follows results filed as active. Only a selection was taken, and hits are over-represented in it overall.
SMILES,TTR transcr act,others
COc1ccc(CCC(=O)NNC(=O)Nc2ccc(C(C)C)cc2)cc1,-1,
c1ccc(Cn2ccc3ccc(-c4ccc5ccn(Cc6cccc(-c7ccsc7)c6)c5c4)cc32)cc1,0,
CCn1c2ccc(CC(=O)O)cc2c2cc(CC(=O)O)ccc21,0,
Cc1csc(SCC(=O)O)n1,7,
CCc1cc(=O)oc2cc(C)cc(OCC(=O)NCc3cccnc3)c12,-1,
C#CCOCCOCCOCCNc1nc(N2CCN(C(=O)Cn3cc(CCO)nn3)CC2)nc(N2CCN(C(=O)[C@H]([C@@H](C)O)n3cc(CCCCN)nn3)CC2)n1,11*,TTR inh HuH7=-9;TTR up confirm=0
COC(=O)C(CCSC)NC(=O)C(NC(=O)C1CCC(C)CC1)C(C)C (stereo not drawn),-2,
CN1CCN(NC(=O)Nc2ccc(Br)cc2Cl)CC1,1,
O=C(Nn1c(-c2ccccc2)nc2ccccc2c1=O)c1ccco1,1,
CC1CCCN(S(=O)(=O)c2ccc(S(=O)(=O)N3CCCC3)cc2)C1 (stereo not drawn),3,
O=C(Oc1cc(=O)oc2ccccc12)c1ccccc1,14*,TTR inh HuH7=0;TTR up confirm=0
CC1=C(C(=O)N2CCOCC2)CC(CC(=O)NCCc2ccccn2)C(=O)N1CCC1=CCCCC1 (stereo not drawn),-1,
CCn1ncc(C2=NOC(C(=O)NCc3ccccc3)C2)c1C (stereo not drawn),-1,
CN(C)CC/C=C1\c2cc(F)ccc2CSc2ccccc21,0,
CCOc1ccc(C(=O)NN2C(=S)NC(C)(C)C=C2C)cc1,3,
COc1cccc(NC(=O)Nc2nnc(CC(=O)Nc3ccccc3)s2)c1,6,
COc1cc(C(=O)N2C[C@@H]3CCC[C@H]2C3)ccc1OC1CCN(C(C)=O)CC1,16*,TTR inh HuH7=-8;TTR up confirm=0
CCOc1ccc(N=C2SCC(=O)N2CC)cc1,18*,TTR inh HuH7=-11;TTR up confirm=0
CC(Sc1ncccn1)C(=O)NC1(C#N)CCCCC1 (stereo not drawn),0,
N#Cc1cc(-c2ccccc2)cnc1Sc1ccc(Cl)cc1,1,
CCOC(=O)C1=C[C@@H](C(C)(C)C)N(S(=O)(=O)c2ccc([N+](=O)[O-])cc2)[C@H]1c1ccccc1,-3,
O=C(CNC(=O)c1ccccc1)NCC(=O)OCC(=O)c1ccccc1Cl,2,
CC1=NN(Cc2ccccc2)C(=O)C1,-2,
Cc1cc(OCc2nnc(SCC(=O)OC3CCCCC3)o2)ccc1Cl,2,
CC(O)(c1ccccc1)c1nc(-c2cccc(C(=O)O)c2)cs1 (stereo not drawn),1,
SMILES,TTR transcr act,others
CC(C)(C)C(=O)N1CCC(O)(CS(=O)(=O)Cc2ccccc2Cl)CC1,5,
Cc1ccc(NS(=O)(=O)c2ccc(C(=O)NCCN3CCOCC3)cc2)cc1,15*,TTR inh HuH7=-10;TTR up confirm=1
Cc1ccc(NC(=O)c2c(-c3ccccc3Cl)noc2C)nc1,0,
Cc1ccc(C)c(N2CCN(C(c3ccccc3)c3nnnn3C(C)(C)C)CC2)c1 (stereo not drawn),0,
Cc1c(C#N)c(N=CN(C)C)c(C(=O)c2ccccc2)n1-c1ccccc1,-1,
CSC1=NCCCN1C(=O)c1c(-c2ccccc2Cl)noc1C,-1,
Fc1ccc(NC(=S)NCc2ccccc2)cc1,2,
Cc1cccc(CNS(=O)(=O)c2ccc(-c3ccc(=O)[nH]n3)s2)c1,0,
Cc1cccc(Oc2nc(-c3ccccc3)cc(C)c2S(C)(=O)=O)c1C,12*,TTR inh HuH7=-9;TTR up confirm=-1
O=C(O)c1ccc(Cn2cc(C(F)(F)F)ccc2=O)cc1,0,
COc1ccc(CCN=C(N)NS(=O)(=O)c2cccs2)cc1,3,
O=C(Cc1ccc(Nc2nc3ccc(Br)cc3[nH]2)cc1)NCCc1cccs1,-5,
CC(=O)Nc1ccc2nc(CN3CCN(CC=C(C)C)C(CCO)C3)ccc2c1 (stereo not drawn),67*,TTR inh HuH7=-6;TTR up confirm=1
Cn1ncc([N+](=O)[O-])c1C(=O)NCc1ccccc1,-1,
COc1cccc(NC(=O)CN(C)C(=O)c2c(C)nn(-c3ccccc3)c2Cl)c1,-1,
Cc1ccccc1OCCCC(=O)NCc1ccco1,0,
O=S(=O)(NCc1csc(-c2cccnc2)n1)c1ccc(Br)cc1,1,
CC(C)NC(=O)CSc1nc(N)c(NC(=O)c2ccccc2F)c(=O)[nH]1,1,
COc1ccc(N(CC(=O)N/N=C/c2ccc(OC3CSC3)cc2)S(=O)(=O)c2ccccc2)cc1,0,
CN(C)C(CNC(=O)C1CCN(C(=O)/C=C/c2ccccc2)CC1)c1ccccc1 (stereo not drawn),1,
C[C@@H]1CN([C@@H](C)CO)C(=O)CCCn2nncc2CO[C@@H]1CN(C)C(=O)c1ccc(N2CCN(C)CC2)cc1,-1,
Cc1ccc(NC(=O)CCn2ccc([N+](=O)[O-])n2)nc1,29*,TTR inh HuH7=8;TTR up confirm=1
COc1ccc(-n2c(=S)[nH]c3cc(C(=O)Nc4cc(C(N)=O)ccc4OC)ccc3c2=O)c(OC)c1,6,
O=C1CC(NNc2ccccc2)C(=O)N1c1ccccc1 (stereo not drawn),11*,TTR inh HuH7=2;TTR up confirm=-1
